Data on ten molecules can be found in ChEMBL document CHEMBL3988442, “University of Dundee, Small-Polar-MMV Screening Library” (2021).

For some assays here: Entries with a potency or affinity are not part of this list.

Common to all, as to parameters: scale not given: direction of the effect not stated beside the values
The target in experiment [1] is Protein translocase subunit SecA (Escherichia coli (strain K12)) (UniProt P10408). The experiment can be described thus: Assay to Identify E. coli SecA ATPase Inhibitors. In kind it is functional. The conditions noted are these: 30 µM.
Experiment [2] has as its target T1, Ubiquitin-activating enzyme e1, putative (Leishmania donovani (strain BPK282A1)) (UniProt E9BSI1).
T1 sequence (whole entry): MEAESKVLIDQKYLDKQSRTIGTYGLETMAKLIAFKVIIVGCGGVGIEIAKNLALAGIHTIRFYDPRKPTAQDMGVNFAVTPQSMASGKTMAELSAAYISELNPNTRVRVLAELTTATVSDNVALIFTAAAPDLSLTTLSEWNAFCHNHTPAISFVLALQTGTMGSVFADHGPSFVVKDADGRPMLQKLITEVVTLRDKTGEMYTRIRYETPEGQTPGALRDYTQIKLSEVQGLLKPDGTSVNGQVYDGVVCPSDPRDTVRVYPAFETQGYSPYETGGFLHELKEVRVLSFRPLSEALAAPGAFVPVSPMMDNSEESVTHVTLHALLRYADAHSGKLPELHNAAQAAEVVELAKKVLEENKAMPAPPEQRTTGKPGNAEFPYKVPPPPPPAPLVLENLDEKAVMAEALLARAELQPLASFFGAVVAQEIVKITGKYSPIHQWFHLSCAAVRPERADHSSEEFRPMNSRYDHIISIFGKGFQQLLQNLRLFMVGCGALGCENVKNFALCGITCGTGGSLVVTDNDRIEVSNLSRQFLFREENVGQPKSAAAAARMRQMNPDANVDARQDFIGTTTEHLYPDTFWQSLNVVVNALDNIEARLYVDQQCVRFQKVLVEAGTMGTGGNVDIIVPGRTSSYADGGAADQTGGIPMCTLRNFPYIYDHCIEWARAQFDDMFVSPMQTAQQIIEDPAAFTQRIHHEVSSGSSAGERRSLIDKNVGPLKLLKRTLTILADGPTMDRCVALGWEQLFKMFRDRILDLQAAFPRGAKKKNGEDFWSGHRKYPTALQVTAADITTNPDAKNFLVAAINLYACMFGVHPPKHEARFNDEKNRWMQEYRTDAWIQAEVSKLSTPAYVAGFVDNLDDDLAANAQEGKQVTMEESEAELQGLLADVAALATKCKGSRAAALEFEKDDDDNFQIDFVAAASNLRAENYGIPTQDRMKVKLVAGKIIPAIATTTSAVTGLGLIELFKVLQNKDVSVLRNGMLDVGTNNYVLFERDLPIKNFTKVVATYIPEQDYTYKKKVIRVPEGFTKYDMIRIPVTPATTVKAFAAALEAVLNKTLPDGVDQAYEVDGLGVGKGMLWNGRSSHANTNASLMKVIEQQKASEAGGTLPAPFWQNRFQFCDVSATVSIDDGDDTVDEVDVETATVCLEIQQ
Description: Leishmania donovani Ubiquitin Activating Enzyme (LdE1). In kind it is functional. The conditions noted are these: 30 µM.

The target of experiment [3] is AMP-activated protein kinase, AMPK (Homo sapiens) (UniProt P54646+O43741+P54619+Q9UGJ0+Q9Y478+Q13131+Q9UGI9). The experiment can be described thus: AMP-dependent Kinase enzyme assay. An in vitro enzyme assay that detects ADP turnover that is directly proportional to AMPK activity. This uses naive AMPK that is activated during the assay with MK-8722. In kind it is functional. As to conditions: 30 µM.

Experiment [4] concerns the target Sialic acid-binding Ig-like lectin 9 (Homo sapiens) (UniProt Q9Y336). The experiment can be described thus: Hs-Siglec9 ALPHAscreen SOP 20170721. As to conditions: 10 µM.
A further experiment relates to Trypanosoma cruzi. Description: Trypanosoma cruzi phosphomannomutase and mannose-1-phosphate guanylyltransferase assay. In kind it is functional. As to conditions: 10 µM.
In experiment [5] the target is T2, Arginase-2, mitochondrial (Homo sapiens) (UniProt P78540).
T2 sequence (whole entry): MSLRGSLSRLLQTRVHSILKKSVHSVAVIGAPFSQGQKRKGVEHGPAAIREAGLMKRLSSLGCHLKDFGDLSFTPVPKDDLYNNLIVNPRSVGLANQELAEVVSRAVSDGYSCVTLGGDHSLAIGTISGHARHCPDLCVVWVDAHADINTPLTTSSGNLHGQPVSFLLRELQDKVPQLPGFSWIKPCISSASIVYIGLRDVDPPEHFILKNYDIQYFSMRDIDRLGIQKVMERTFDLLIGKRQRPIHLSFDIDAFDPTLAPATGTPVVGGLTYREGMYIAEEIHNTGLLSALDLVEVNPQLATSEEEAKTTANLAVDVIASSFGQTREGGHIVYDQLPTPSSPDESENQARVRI
Description: in vitro enzyme assay to detect the production of urea directly proportional to the activity of Arginase II. Note: in the data most compounds retested in dose-response had high values. It counts as functional. The conditions noted are these: 33.3 µM.

For experiment [6], the target named is T3, Proteasome subunit beta (Trypanosoma cruzi) (UniProt O96673).
T3 sequence (whole entry): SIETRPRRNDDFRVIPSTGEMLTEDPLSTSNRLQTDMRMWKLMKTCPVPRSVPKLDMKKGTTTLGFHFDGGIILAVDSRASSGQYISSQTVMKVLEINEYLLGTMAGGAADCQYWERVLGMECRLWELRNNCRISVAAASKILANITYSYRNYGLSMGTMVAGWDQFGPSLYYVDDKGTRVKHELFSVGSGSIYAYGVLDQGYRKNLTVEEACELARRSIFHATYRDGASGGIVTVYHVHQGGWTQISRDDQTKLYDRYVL
Description: Trypanosoma cruzi proteasome chymotrypsin-like activity (TcProtChymo) assay. Note: in the data most compounds retested in dose-response had high values. It counts as functional. The conditions noted are these: 9.37 µM.

The species entered for a further experiment is Homo sapiens. The experiment can be described thus: To identify inhibition of the IFN signalling (Jak-Stat) pathway via expression of an eGFP reporter gene under the control of an IFN-stimulated response element (ISRE) containing MxA promoter. It counts as functional. The conditions noted are these: 30 µM. In general terms: A reporter such as luciferase makes a cellular process visible.

For experiment [7], the target named is T4, Tyrosyl-tRNA synthetase, putative (Trypanosoma cruzi (strain CL Brener)) (UniProt Q4DSP6).
T4 sequence (whole entry): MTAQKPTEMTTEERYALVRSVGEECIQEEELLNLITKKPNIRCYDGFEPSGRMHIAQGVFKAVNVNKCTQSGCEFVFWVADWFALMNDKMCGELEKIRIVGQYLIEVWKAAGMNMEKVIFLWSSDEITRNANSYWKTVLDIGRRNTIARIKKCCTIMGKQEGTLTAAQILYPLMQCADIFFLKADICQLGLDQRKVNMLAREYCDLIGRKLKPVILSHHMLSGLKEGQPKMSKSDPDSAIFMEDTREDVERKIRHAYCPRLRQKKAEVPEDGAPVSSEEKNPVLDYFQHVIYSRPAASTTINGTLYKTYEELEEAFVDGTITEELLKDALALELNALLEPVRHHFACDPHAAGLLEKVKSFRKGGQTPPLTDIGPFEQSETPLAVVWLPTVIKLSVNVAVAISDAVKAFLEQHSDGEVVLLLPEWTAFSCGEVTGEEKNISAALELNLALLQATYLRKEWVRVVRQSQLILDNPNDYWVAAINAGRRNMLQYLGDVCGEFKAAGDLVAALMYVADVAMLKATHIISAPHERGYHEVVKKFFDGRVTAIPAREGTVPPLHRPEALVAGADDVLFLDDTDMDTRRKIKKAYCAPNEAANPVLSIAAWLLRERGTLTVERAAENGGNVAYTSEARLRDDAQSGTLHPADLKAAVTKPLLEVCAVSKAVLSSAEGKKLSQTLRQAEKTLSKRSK
Description: Trypanosoma cruzi tyrosyl tRNA synthetase (TcYRS) _High Tyrosine SOP. Note: in the data most compounds retested in dose-response had high values. In kind it is functional. The conditions noted are these: 30 µM.

In experiment [8] the target is T4, Tyrosyl-tRNA synthetase, putative (Trypanosoma cruzi (strain CL Brener)). The experiment can be described thus: Trypanosoma cruzi tyrosyl tRNA synthetase (TcYRS) SOP. It counts as functional. As to conditions: 30 µM.
Experiment [9] addresses Chromo domain-containing protein 1 (Saccharomyces cerevisiae (strain ATCC 204508 / S288c) (Baker's yeast)) (UniProt P32657). The experiment can be described thus: ScCHD-1 Enzyme Inhibition Assay. Note: in the data most compounds retested in dose-response had high values. As to conditions: 30 µM. It counts as functional.

Chain of Chromo domain-containing protein 1 (Saccharomyces cerevisiae (strain ATCC 204508 / S288c) (Baker's yeast)) (P32657 whole entry, the tested form may be a part): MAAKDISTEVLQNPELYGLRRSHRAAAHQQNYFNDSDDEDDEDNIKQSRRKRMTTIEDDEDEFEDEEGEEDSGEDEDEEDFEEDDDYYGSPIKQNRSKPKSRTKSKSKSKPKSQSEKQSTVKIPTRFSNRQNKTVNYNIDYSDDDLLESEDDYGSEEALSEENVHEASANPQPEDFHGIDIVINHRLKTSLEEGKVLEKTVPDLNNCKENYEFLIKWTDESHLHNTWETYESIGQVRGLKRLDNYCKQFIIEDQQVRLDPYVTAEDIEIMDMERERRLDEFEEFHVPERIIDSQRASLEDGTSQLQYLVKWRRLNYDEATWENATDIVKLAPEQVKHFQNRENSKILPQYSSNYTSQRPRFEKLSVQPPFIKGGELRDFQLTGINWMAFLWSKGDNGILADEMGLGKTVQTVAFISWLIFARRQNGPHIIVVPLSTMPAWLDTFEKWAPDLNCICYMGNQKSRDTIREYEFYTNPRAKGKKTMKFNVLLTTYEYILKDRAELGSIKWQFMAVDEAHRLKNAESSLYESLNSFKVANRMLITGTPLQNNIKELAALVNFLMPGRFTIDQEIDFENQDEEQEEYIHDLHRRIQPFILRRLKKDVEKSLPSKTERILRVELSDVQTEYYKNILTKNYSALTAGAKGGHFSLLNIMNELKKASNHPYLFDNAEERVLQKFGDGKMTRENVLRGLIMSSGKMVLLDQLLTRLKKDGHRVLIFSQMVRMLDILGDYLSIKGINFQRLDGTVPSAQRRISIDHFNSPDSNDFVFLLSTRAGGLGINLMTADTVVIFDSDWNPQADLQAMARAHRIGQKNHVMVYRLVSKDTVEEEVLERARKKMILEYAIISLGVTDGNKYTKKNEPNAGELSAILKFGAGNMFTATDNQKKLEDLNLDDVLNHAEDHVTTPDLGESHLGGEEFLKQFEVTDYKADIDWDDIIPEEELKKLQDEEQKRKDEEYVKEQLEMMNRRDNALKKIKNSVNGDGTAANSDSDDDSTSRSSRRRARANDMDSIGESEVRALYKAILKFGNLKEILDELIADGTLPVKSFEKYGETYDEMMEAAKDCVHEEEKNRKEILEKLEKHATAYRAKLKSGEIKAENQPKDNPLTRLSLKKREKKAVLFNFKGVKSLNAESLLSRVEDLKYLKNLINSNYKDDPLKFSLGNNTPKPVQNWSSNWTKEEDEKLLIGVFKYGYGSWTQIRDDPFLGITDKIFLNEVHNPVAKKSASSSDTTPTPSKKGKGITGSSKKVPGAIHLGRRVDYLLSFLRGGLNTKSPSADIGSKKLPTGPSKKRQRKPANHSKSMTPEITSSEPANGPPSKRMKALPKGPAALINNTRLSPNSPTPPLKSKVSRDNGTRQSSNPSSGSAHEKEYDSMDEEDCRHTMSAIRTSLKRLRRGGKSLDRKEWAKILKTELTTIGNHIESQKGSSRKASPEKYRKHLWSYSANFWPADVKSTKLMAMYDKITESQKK
Chain of Protein translocase subunit SecA (Escherichia coli (strain K12)) (P10408 whole entry): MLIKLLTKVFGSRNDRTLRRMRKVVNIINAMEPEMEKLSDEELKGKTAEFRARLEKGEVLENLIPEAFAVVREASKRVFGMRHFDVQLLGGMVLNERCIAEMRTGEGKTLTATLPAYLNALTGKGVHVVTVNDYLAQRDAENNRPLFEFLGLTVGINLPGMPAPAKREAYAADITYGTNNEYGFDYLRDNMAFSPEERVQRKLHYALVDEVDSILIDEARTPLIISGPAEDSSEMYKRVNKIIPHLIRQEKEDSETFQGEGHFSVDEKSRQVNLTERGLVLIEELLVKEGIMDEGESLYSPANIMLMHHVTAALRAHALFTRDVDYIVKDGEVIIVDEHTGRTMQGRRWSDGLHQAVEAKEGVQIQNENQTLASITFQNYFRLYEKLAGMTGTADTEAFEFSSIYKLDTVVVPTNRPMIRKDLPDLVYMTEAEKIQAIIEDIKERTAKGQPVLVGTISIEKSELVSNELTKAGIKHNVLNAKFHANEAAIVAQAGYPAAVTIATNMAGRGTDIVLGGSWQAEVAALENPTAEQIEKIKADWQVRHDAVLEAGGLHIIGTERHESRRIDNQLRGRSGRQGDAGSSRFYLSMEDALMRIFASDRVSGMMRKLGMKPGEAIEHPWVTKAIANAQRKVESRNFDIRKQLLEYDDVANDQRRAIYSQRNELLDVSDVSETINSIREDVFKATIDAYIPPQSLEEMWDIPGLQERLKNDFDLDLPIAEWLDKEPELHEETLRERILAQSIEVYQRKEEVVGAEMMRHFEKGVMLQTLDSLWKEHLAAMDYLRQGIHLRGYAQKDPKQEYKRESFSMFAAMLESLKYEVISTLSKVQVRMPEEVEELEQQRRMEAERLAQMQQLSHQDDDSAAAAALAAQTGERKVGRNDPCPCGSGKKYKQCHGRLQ
Chain of Sialic acid-binding Ig-like lectin 9 (Homo sapiens) (Q9Y336 whole entry): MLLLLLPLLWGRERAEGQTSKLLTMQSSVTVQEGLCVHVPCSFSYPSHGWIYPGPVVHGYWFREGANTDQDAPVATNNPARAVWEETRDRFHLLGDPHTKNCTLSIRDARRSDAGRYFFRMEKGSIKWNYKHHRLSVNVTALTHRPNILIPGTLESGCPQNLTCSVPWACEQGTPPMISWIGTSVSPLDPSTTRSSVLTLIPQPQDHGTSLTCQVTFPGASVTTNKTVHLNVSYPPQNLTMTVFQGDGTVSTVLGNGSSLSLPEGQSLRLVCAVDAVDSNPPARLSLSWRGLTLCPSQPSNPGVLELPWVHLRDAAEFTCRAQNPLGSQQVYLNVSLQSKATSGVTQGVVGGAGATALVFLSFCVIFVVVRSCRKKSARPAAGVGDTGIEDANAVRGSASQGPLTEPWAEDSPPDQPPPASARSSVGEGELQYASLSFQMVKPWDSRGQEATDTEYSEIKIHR

In the case of `COc1ccc(C)cc1NC(=O)Nc1cnc(N2CCN(C)CC2)nc1`, the Percent Effect in [1] is -1.71%; in [2], 7.79%; in [3], 2.48%; in [4], -0.124%; with Trypanosoma cruzi, 5.42%; in experiment [5] it was -12.3%. The Percent Effect in [6] was 8.18%; in the experiment filed under Homo sapiens it was 36.4%; in experiment [7], 6.35%; in experiment [8], 11.5%; in experiment [9], -11.3%.

`Cc1noc(C)c1CNCC1CCCN1c1cccnn1` (stereo not given): the Percent Effect in [1] was -6.8%; in experiment [2] it was -5.2%; in experiment [3] it was 5.72%; in [4], -3.1%; in the experiment with Trypanosoma cruzi, -4.02%; in experiment [5] it was -3.16%. The Percent Effect in experiment [6] was -2.83%; in the experiment listed under Homo sapiens, 6.36%; in experiment [7], 1.91%; in experiment [8], -2.35%; in experiment [9], -1.61%.

Consider `CNS(=O)(=O)c1ccc(C(=O)N2CCCC2c2cnn(C)c2)o1` (stereo not given), for which the Percent Effect in experiment [1] is -2.43%; in [2], 7.89%; in [3], -0.508%; in [4], -1.15%; with Trypanosoma cruzi, 8.12%; in experiment [5], 0.719%. Also, the Percent Effect in experiment [6] is -0.761%; in the experiment listed under Homo sapiens, 1.2%; in [7], 1.48%; in experiment [8], 6.17%; in experiment [9] it was -6.23%.

As to `CCOc1ccnc(N2CCN(C(=O)c3cccnc3O)CC2)n1`, the Percent Effect is -3.86% in experiment [1]; 17.7% in experiment [2]; -4.02% in experiment [3]; 2.97% in experiment [4]; 0.283% in the experiment on Trypanosoma cruzi; 4.56% in experiment [5]. In addition, the Percent Effect is 4.5% in [6]; 2.56% in the experiment listed under Homo sapiens; 15.3% in experiment [7]; 26.6% in [8]; -4.5% in [9].

As for `CCn1ncnc1C(C)NC(=O)C1CCN(C(=O)COC)CC1` (stereo not given), the Percent Effect in experiment [1] was -7.01%; in experiment [2], 8.11%; in experiment [3], -1.09%; in [4] it was 0.673%; with Trypanosoma cruzi, -0.489%; in [5], 4.22%. Moreover, the Percent Effect in [6] was 9.19%; in the experiment listed under Homo sapiens it was 1.26%; in experiment [7], 10.8%; in [8] it was 18.5%; in experiment [9], -2.43%.

With `CCC(O)CN1CCN(C(=O)c2cccn2Cc2cccs2)CC1` (stereo not given), the Percent Effect in [1] is -3.15%; in [2], 5.06%; in experiment [3], 1.52%; in experiment [4], 11.3%; in the experiment on Trypanosoma cruzi, -2.17%; in [5] it was 0.38%. Moreover, the Percent Effect in [6] is -3.03%; in the experiment listed under Homo sapiens it was 5.7%; in experiment [7] it was 4.43%; in experiment [8], 11.4%; in [9] it was -5.26%.

For `COc1ccc2nnc(CCCC(=O)NCc3cccn3C)n2n1`, the Percent Effect in experiment [1] was -2.1%; in [2], 22.7%; in experiment [3], -8.56%; in experiment [4] it was 0.257%; in the experiment on Trypanosoma cruzi, 1.57%; in experiment [5] it was 0.176%. Also, the Percent Effect in [6] was 17.4%; in the experiment filed under Homo sapiens, -1.92%; in experiment [7], 8.47%; in experiment [8], -41%; in experiment [9], -12%.

Consider `CC(=O)N1CCCC1C(=O)NCCOc1cc(C)cc(C)c1` (stereo not given), for which the Percent Effect is -7.33% in experiment [1]; 7.79% in [2]; -4.76% in [3]; 10.6% in experiment [4]; 3.37% in the experiment on Trypanosoma cruzi; -5.34% in [5]. The Percent Effect in experiment [6] is -7.43%; in the experiment filed under Homo sapiens, -4.36%; in [7], 6.8%; in [8], 12.2%; in experiment [9], -4.02%.

For `CCC(=O)N(C)C1CCN(Cc2ncc(C)c(OC)c2C)CC1`, the Percent Effect in experiment [1] was -5.54%; in [2], 18.2%; in experiment [3], -1.36%; in experiment [4], -0.124%; in the experiment on Trypanosoma cruzi, 2.25%; in experiment [5], 2.13%. Further, the Percent Effect was 18.9% in experiment [6]; 16.3% in the experiment filed under Homo sapiens; 5.83% in experiment [7]; 19.5% in experiment [8]; -7.08% in experiment [9].

Turning to `CCc1nc(CN2CCCN(c3nccs3)CC2)no1`, the Percent Effect was -2.88% in experiment [1]; 15.6% in experiment [2]; -3.3% in [3]; -7.59% in experiment [4]; -3.93% in the experiment on Trypanosoma cruzi; 1.78% in experiment [5]. Further, the Percent Effect in experiment [6] is 12.5%; in the experiment listed under Homo sapiens, 26.3%; in [7], 3.88%; in [8], 9.76%; in experiment [9] it was -8.02%.
